We go through seven compounds from PubChem BioAssay (NCI).

This is part of a sample that, as a whole, favours compounds with a hit. Of some 83,000 tested, about 20% had one in any assay.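 Testing used 96-well plates and a 48-hour single-concentration exposure. Example: -40 means 40% of the starting cells died.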 A number with no mark means an inactive call. Active and inactive are the calls of the source. Rule for the calls: active = growth percent below 10; inactive = the rest.

What all share (test): NCI-60 one-dose screen, 48 h (100 = growth as untreated, 0 = no growth, -100 = all killed)
What all share (conditions): 10 µM unless noted

The subject of experiment [1] is HCT-15 colon.
In experiment [2] the test system is HT29 colon.
In experiment [3] the test system is SNB-75 CNS.
For experiment [4], the system named is SNB-19 CNS.
The subject of experiment [5] is U251 CNS.
The subject of experiment [6] is PC-3 prostate.
Experiment [7] has as its system SK-MEL-5 melanoma.
Experiment [8] has as its system UACC-62 melanoma.
Experiment [9] has as its system LOX IMVI melanoma.
For experiment [10], the system named is SK-MEL-28 melanoma.
Experiment [11] relates to SK-MEL-2 melanoma.
The subject of experiment [12] is EKVX NSCLC.
For experiment [13], the system named is SN12C renal.
The subject of experiment [14] is UO-31 renal.
For experiment [15], the system named is TK-10 renal.
Experiment [16] concerns ACHN renal.
In experiment [17] the test system is CAKI-1 renal.
Experiment [18] concerns A498 renal.
The test system of experiment [19] is CCRF-CEM leukemia.
The test system of experiment [20] is MOLT-4 leukemia.

Take `COC(=O)c1cc(-c2ccccc2)[nH]c1N/N=C/c1c(Cl)cccc1Cl`: the growth is 15% in [1]; -8.44% (active) in experiment [2]; 0.903% (active) in [3]; 13.6% in experiment [4]; 12.1% in experiment [5]; 5.23% (active) in experiment [6]. In addition, the growth in experiment [7] was 16.8%; in [8], 42.4%; in experiment [9], 21%; in experiment [10], 11.4%; in [11], -4.44% (active); in experiment [12], -1.92% (active). Further, the growth in [13] was 35.2%; in experiment [14], 42.3%; in [15], 26.4%; in [16], 44%; in experiment [17], 5.94% (active); in experiment [18] it was -45.8% (active). The growth was -8.44% (active) in experiment [19] and -9.43% (active) in experiment [20].
Regarding `C=C(C)[C@@H]1CC[C@]2(C(=O)NCCNCCN)CC[C@]3(C)[C@H](CC[C@@H]4[C@@]5(C)C/C(=C/c6ccncc6)C(=O)C(C)(C)[C@@H]5CC[C@]43C)[C@@H]12`, the growth in [1] was 91.4%; in [2], 96%; in experiment [3], 78.1%; in [4], 90.2%; in experiment [5] it was 91.2%; in [6], 88.8%. The growth in [7] is 96.3%; in experiment [8] it was 86.6%; in experiment [9] it was 96%; in [10] it was 99.2%; in [11], 108%; in experiment [12] it was 92.2%. For the same compound, the growth in experiment [13] was 96.5%; in [14], 83.5%; in experiment [15], 118%; in experiment [16], 100%; in experiment [17], 85.6%; in [18] it was 95.7%. Further, the growth in experiment [19] was 97.1%; in [20] it was 82.9%.
Turning to `O=C(c1ccc(-c2nc(CSc3nc4ccccc4s3)no2)cc1)N1CCSCC1`, the growth in experiment [1] was 68.5%; in experiment [2], 40.8%; in experiment [3], 91.9%; in [4], 87.7%; in [5], 61.6%; in [6] it was 63.5%. For the same compound, the growth in [7] was 24.6%; in experiment [8] it was 59.9%; in [9], 55.2%; in experiment [10], 96.6%; in experiment [11] it was 45.7%; in [12], 47.1%. Moreover, the growth in [13] was 82.3%; in experiment [14], 55.6%; in experiment [15], 55.1%; in experiment [16], 60.4%; in [17] it was 63.5%; in [18], 82.1%. The growth was 71.2% in [19] and -1.49% (active) in experiment [20].
With `COc1ccc(/C=N/C2=C(C#N)C(c3cccc(Cl)c3)c3c(ccc4ccccc34)O2)cc1` (stereo not given), the growth in [1] is 16.7%; in [2], 10.3%; in experiment [3] it was -30.1% (active); in [4], 26.8%; in experiment [5], 25.6%; in experiment [6] it was 23.8%. The growth was 31.3% in experiment [7]; 36.3% in experiment [8]; 26.7% in experiment [9]; 70.1% in [10]; 51.2% in [11]; 33.9% in [12]. Further, the growth in experiment [13] is 39.6%; in experiment [14], 43%; in experiment [15], 82%; in experiment [16], 31%; in experiment [17], 20.3%; in [18] it was -4.91% (active). Besides, the growth in experiment [19] was 16.9%; in experiment [20], 21.8%.
Consider `O=C(Nc1ncc(Cc2ccc(Cl)c(C(F)(F)F)c2)s1)c1ccc2nnsc2c1`, for which the growth in experiment [1] is 40.4%; in experiment [2] it was 57.7%; in [3], 90.8%; in experiment [4] it was 46.2%; in [5] it was 42.7%; in experiment [6], 38.3%. For the same compound, the growth was 38.3% in experiment [7]; 6.95% (active) in experiment [8]; 29.3% in [9]; 54.7% in experiment [10]; 47.5% in experiment [11]; 39.4% in experiment [12]. In addition, the growth in experiment [13] is 58.2%; in [14] it was 40.9%; in experiment [15], 48.3%; in experiment [16], 43.7%; in [17], 28.1%; in [18] it was 82%. The growth in experiment [19] is 45.5%; in experiment [20] it was 30.9%.
Regarding `COc1ccc(-c2nnc(-c3ccc4c(c3)nc(-c3ccncc3)n4C3CCCCC3)o2)cc1`, the growth in [1] was 53.6%; in [2], 53%; in experiment [3], 72.2%; in experiment [4] it was 89.4%; in experiment [5] it was 59.7%; in [6], 49.7%. Besides, the growth was 17.2% in experiment [7]; 68.3% in experiment [8]; 72.5% in experiment [9]; 94.6% in [10]; 77.3% in experiment [11]; 64% in [12]. For the same compound, the growth in experiment [13] is 83.8%; in experiment [14], 38.3%; in [15], 75%; in experiment [16], 89.2%; in experiment [17], 89.7%; in [18] it was 73.9%. Further, the growth in [19] is 55.5%; in [20] it was 44.3%.
For the compound `C=C1C(=O)O[C@H]2[C@H]1CC/C(COC(=O)N[C@H]1C[C@H](O[C@H]3C[C@](O)(C(=O)CO)Cc4c(O)c5c(c(O)c43)C(=O)c3c(OC)cccc3C5=O)O[C@@H](C)[C@H]1O)=C\CC[C@@]1(C)O[C@@H]21`, the growth in experiment [1] was 99.2%; in [2], 25.2%; in [3], 56.4%; in [4] it was 68.4%; in experiment [5], 45.3%; in [6] it was 78%. For the same compound, the growth was 68.3% in [7]; 34.6% in [8]; 0.614% (active) in experiment [9]; 9.44% (active) in experiment [10]; 85.5% in experiment [11]; 103% in [12]. Further, the growth in experiment [13] was 34.9%; in experiment [14], 83.1%; in experiment [15], 64.9%; in experiment [16], 88.9%; in experiment [17] it was 61.7%; in [18], 70.5%. For the same compound, the growth was -18.2% (active) in experiment [19] and -5.6% (active) in [20].
